Experimental data reported in publication PMC13494018.
Values without a mark were called inactive. The rule behind the calls is not given here.

Experiments:
[1] = target: control:Baker_PD-L1, Q9NZQ7
[2] = target: CD276, Q5ZPR3
Chain of CD276, Q5ZPR3 (Q5ZPR3 whole entry): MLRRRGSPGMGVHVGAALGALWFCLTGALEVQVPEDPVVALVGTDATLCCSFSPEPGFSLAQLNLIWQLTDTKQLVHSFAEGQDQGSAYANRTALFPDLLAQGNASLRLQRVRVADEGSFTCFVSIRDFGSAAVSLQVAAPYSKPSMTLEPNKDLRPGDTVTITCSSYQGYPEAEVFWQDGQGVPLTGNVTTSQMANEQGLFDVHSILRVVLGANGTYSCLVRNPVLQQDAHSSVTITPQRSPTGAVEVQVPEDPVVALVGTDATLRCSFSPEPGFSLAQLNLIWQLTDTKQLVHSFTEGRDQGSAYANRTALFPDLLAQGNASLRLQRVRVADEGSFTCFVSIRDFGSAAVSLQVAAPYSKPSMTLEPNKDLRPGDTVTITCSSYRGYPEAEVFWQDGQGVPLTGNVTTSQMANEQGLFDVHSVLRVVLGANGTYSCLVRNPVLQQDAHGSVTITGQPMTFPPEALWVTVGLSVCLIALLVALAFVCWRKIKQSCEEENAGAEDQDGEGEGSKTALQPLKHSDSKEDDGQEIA

Chain of control:Baker_PD-L1, Q9NZQ7 (Q9NZQ7 whole entry): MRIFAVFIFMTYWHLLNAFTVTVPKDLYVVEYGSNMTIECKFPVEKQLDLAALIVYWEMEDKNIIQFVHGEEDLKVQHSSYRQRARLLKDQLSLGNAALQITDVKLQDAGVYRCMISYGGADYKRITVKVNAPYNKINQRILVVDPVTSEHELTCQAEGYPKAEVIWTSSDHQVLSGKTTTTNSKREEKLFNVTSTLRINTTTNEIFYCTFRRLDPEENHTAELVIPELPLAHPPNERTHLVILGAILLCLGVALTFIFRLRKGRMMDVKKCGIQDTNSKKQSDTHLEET

Binder | binding in a display sort [1] | binding in a display sort [2]
Pdl1_binder_AF2_76 (protein) MYEVVIEGEKSVAEFIKLIAEQLGAEAEVEGDKAVIRTERREDAERLAEAAKRFGAEAEVRE | binds (active) | –
design_391_ca6baf5d-2451-47ba-bffc-fc886679966a_926_dldesign_0_cycle1_af2pred (protein) AEAAAQKALATAMAKALKKRGEELLKEAKTASAEEAKKLLDNFVKLGEVLAAGAPPEVGAEVKAATEKYSAEMQAVIDAKAA | – | not found
Pdl1_binder_AF2_85 (protein) EARELVKEAVEKFEKAAEEALKDFEKAEKLAKEALEKLYEAAKLDPSLRPVYQEAALHLVKALAHDDDPEKASEELKKAAEVAKKELE | not found | –
design_391_ca6baf5d-2451-47ba-bffc-fc886679966a_1195_dldesign_0_cycle1_af2pred (protein) SLYDEALKYAMQAANLGYEADPELAKKLRQAAIALAQGKIDEAIALLKEAKELAKKYPEKEPEIKELIDKAIELANKIK | – | not found
design_391_ca6baf5d-2451-47ba-bffc-fc886679966a_866_dldesign_0_cycle1_af2pred (protein) SMEEEKKKEAEKKAQSYLKSVEVWATATISAIAQGVVGAQMLANLKKKSEEAIKKLKELGTEEGKKAAEKVKAYLAKAEAAA | – | not found
design_391_ca6baf5d-2451-47ba-bffc-fc886679966a_158_dldesign_0_cycle1_af2pred (protein) AEEKRKKAQELYEKAIAEAKELAKKGDIGALLKVTMDAAKEILELDPSLEPLAEALRKQGTALAQEAIAAAIAAAA | – | not found
design_391_ca6baf5d-2451-47ba-bffc-fc886679966a_1313_dldesign_0_cycle1_af2pred (protein) MEEARRRAEELLRRVRELAARAAKAAAAGDVAEAQRLLAEALEALAELSRLGREVGPEGRELVREGNRAVAAAARAALAAARAA | – | not found
design_391_ca6baf5d-2451-47ba-bffc-fc886679966a_1360_dldesign_0_cycle1_af2pred (protein) DYTERAKAALKSAIENMAKAAIEAAKEDAEKGKEKLKQLKELSEQMIAIAASLDPALAKEIKAYAEEQIKKVEEAIKKAK | – | not found
Pdl1_binder_AF2_65 (protein) ETVRVDATTKETALALMEMGEKAGLKVVIGLTSKEDAEEVAEIAKKKGKFEVFHI | not found | –
design_391_ca6baf5d-2451-47ba-bffc-fc886679966a_294_dldesign_0_cycle1_af2pred (protein) AAEEAAEKAVEEAEKALEKAKAHLAKYPDSLAAKAAVALAKTMLAAAKEVAEEGNLEELERTLESVRKATEEMDKLLAADEAAAA | – | not found
Pdl1_binder_AF2_66 (protein) REQIYEQFLELAKAEAREFPGVVDVSREGDTLIVTTKTEEAAKEFEKRLQPIADSVGVKLETKVA | not found | –
Pdl1_binder_AF2_86 (protein) MRLTIGIAETEEEAEELARRFREEGVEDFVVVTDLEEAVAIAREAGVPTTILAPKGFDTKALLKAAMELNEAGIPTSVQHIP | not found | –
design_391_ca6baf5d-2451-47ba-bffc-fc886679966a_1601_dldesign_0_cycle1_af2pred (protein) STLQELVDAAKEALAAAGELYRLDPERGEALRKQVWALLIAGLRDPATAAADKAKIEALKAEAEALVAELK | – | not found
design_391_ca6baf5d-2451-47ba-bffc-fc886679966a_1141_dldesign_0_cycle1_af2pred (protein) APAAATARAVGKRAQAAAKKLAKAGTKEVAKEAKKLAEKAKELEKEAIANAADTAVSGAKILEILKLLDEANKLLKKY | – | not found
design_391_ca6baf5d-2451-47ba-bffc-fc886679966a_175_dldesign_0_cycle1_af2pred (protein) DEKLKKAEELAKQAAKATLTPTGKAEFDKLANEAMKLVSQLFKEDPAKGQKAAKALSEAIDQAKANAALAAAAA | – | not found
Pdl1_binder_AF2_93 (protein) REEKIEKVREAAEEAKKAGAIEDYEIEGDEVKFYRKDWKPESLLIVMKAAQVAALEGFKPTIVKS | not found | –
Pdl1_binder_AF2_87 (protein) ERREELEAIAKATESLAELLELGEKDPEVRKAALRAAQIVAERLAERAEELGAEEAAELLRKAAEDPENALRYVREAAEKLRAEAEAL | not found | –
Pdl1_binder_AF2_91 (protein) DEKFKKIKKMAKVFSESTGKEIEVEKKGDEFIITAKDADEATYQAAKLLKARAEDLGVKARFKEA | not found | –
design_391_ca6baf5d-2451-47ba-bffc-fc886679966a_1760_dldesign_0_cycle1_af2pred (protein) KEETQRVMVEATRVINRVAALVIAHPELTEAAALIQQALALLEQAKELLEAGEEEKALELAKQALELAKKALEIAESAL | – | not found

Binder | binding in a display sort [1] | binding in a display sort [2]
design_391_ca6baf5d-2451-47ba-bffc-fc886679966a_1034_dldesign_0_cycle1_af2pred (protein) ADAAAQALSQAFELAAQALTKTGSDEANAALQAVTRAMADPAKLPEAIAAAKKAAAAYPEVKALMDQAIKELEKAAELAKAA | – | not found
design_391_ca6baf5d-2451-47ba-bffc-fc886679966a_206_dldesign_0_cycle1_af2pred (protein) DWQAVALQAAEAAAQAAKEDPENAALFNEAAHLLLLAVARPETALELTEKALKLAEKAAKTGSELAKKAYELTKEALELLKAA | – | not found
design_391_ca6baf5d-2451-47ba-bffc-fc886679966a_1257_dldesign_0_cycle1_af2pred (protein) SAAAAAAARAAKAAADAEQLKALGDAAIAQLAADPSMAPQARAVAAMARAAAEGYAADPATAAAAEAARATAERVAAAAAAAA | – | not found
design_391_ca6baf5d-2451-47ba-bffc-fc886679966a_707_dldesign_0_cycle1_af2pred (protein) AEEEERERRAEEVRRWAEERAAQARALAAQDPQAGLALALEAMEELRELRERDPAVAEAAREGEQLMAEIAAQAAKAATA | – | not found
design_391_ca6baf5d-2451-47ba-bffc-fc886679966a_968_dldesign_0_cycle1_af2pred (protein) AAAQQQLRDQARKLLEQAAKRAKEAGNEEAAKEAKEAAKLLKEGGSLGEAAVEASRAHAAAVRFGDEETAALAQAALKLLSQAA | – | not found
design_391_ca6baf5d-2451-47ba-bffc-fc886679966a_219_dldesign_0_cycle1_af2pred (protein) AEAERRREEVIREAREAAERLREAGREASPELRALAEATAQTVLLLVEGGEANSPELGLRVAERALELARRTLEEVRAG | – | not found
design_391_ca6baf5d-2451-47ba-bffc-fc886679966a_164_dldesign_0_cycle1_af2pred (protein) AGKVGELAAETLKVAAEARRVAAELPEIREEVTARTSRLVAEAFRAALSGTDEDTAKRALEELKRLLEEARELLEEA | – | not found
Pdl1_binder_AF2_79 (protein) KREEALRKAAEAAVKAMEMAKKASDEAKVEIMEHFSRAMRAIKEGDFEEAIRHLRKAAEVAEEKVGKEVGEFIREAAREVERIA | not found | –
design_391_ca6baf5d-2451-47ba-bffc-fc886679966a_1483_dldesign_0_cycle1_af2pred (protein) SEAAAKEKKAIEAIKKAAADAEAMLQSLIAAGMPAANARAVVTTMTTAARTAAKEAGTEAAKKAAKEAIAKIEAAGKAAEAQLAAQAA | – | not found
design_391_ca6baf5d-2451-47ba-bffc-fc886679966a_1281_dldesign_0_cycle1_af2pred (protein) AAQEVQERAREVAARAEALAAAAAADPAAARLARSAAHFARLAAELAPTDLPLAQQALEVAESLLAEAEALLAARRA | – | not found
Pdl1_binder_AF2_72 (protein) DEMDKLKVEAMKYGSKAIKIASEKDEELAERAAEALSLAMTDPEKGAKELRKIAEELEEKGLPEAAEYLRKAADYFERYAKLLKE | not found | –
design_391_ca6baf5d-2451-47ba-bffc-fc886679966a_1527_dldesign_0_cycle1_af2pred (protein) AEERAEEVRRRAEELRARALALIAEDPGAGMAYAVEAARELSEYGRAHPEVAEAAGEAANDVLSAASRAAMAVYAA | – | not found
Pdl1_binder_AF2_92 (protein) PKVVVEADTEEEAEKMAKKFREMGAEAEIEGKTVVATSDSEELIKLIAVIARDRGLKAEVIP | not found | –
Pdl1_binder_AF2_64 (protein) EEEEKKEKANLLRVEAAQKLSLVAEALPEVREKALEAIRKIFDKETIEEGVELAREIAERVAAEGTEEQARLAREAVEKAEEALKLEK | not found | –
design_391_ca6baf5d-2451-47ba-bffc-fc886679966a_888_dldesign_0_cycle1_af2pred (protein) AAAAAAAAAAAAAAAAALARAEELAAAASPEVRALIEAHGIAGRIMFMYTLGARAAAADPARGAELLADARALLAAAQAASRAA | – | not found
Pdl1_binder_AF2_73 (protein) DEARDEAITELMLVASRALKAGPALAEAVELLLEAIHLAVEGRLEEAAELAERAAELAREAGDEEVAEEAERAAELARRAAEEEE | not found | –
design_391_ca6baf5d-2451-47ba-bffc-fc886679966a_1193_dldesign_0_cycle1_af2pred (protein) AAARQAALLAQAEALRAQAVALADGTAEEQQALLQQIVDLAQAHPDMSPETWAALNAALAAASSAYIRAARA | – | not found
Pdl1_binder_AF2_95 (protein) LEEERREFEEVLERLLEVAEEDPEVRERAEEMVRRAREVAEREGVAAGAAEAAVGALRIASEASEEVRKRYLELASELQAIGQRVVRA | not found | –
design_391_ca6baf5d-2451-47ba-bffc-fc886679966a_1188_dldesign_0_cycle1_af2pred (protein) AAAEEIAARNGEALARQAAAASPEDAAAIAENALQMARASPLFAPAARKAVEAAAETIAKEDPERGEALLREGLAAVEAIEA | – | not found
